In PubChem BioAssay (Tox21):
Results filed as inconclusive are left out. A call without a number means that no potency is given here. Activity calls are given as the source filed them. Unless noted, the call rests on the fitted dose curve; in most records, active means well fitted curve in the direction sought with a large enough effect in the repeat runs; inconclusive means weak or mixed curves; inactive means no such curve, though single readings can be large; an effect the other way counts as inactive or inconclusive.

Key:
[1] = target: Estrogen receptor beta (Homo sapiens) (UniProt Q92731); assay: qHTS assay to identify small molecule agonists of the estrogen receptor beta (ER-beta) signaling pathway (AID 1259377; active means well fitted activation curve with a large enough effect in the signal ratio in the repeat runs, not every such curve was filed as active; the % refers to the signal ratio); settings: ER-beta-UAS-bla HEK293T, beta-lactamase FRET ratio, 16 h; series mostly up to 92.4 µM
Chain of Estrogen receptor beta (Homo sapiens) (Q92731 whole entry, looked up): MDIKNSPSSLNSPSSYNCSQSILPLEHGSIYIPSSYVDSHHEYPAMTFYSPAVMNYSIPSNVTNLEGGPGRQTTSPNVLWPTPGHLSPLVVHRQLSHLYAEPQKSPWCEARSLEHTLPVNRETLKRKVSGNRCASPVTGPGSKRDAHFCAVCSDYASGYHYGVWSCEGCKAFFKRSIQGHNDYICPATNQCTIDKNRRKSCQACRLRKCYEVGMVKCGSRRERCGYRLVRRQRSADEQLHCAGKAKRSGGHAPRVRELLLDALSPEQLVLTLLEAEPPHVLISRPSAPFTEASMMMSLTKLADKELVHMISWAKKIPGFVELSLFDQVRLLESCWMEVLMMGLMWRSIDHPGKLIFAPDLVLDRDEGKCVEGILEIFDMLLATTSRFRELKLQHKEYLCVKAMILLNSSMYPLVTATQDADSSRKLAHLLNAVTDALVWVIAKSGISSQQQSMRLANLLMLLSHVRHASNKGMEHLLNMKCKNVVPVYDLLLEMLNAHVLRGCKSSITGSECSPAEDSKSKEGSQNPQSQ
Method in brief: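 In HEK293T cells bearing a UAS-beta-lactamase reporter under ER-beta control, DMSO-delivered compounds were incubated for 16 hr at 37C. Activity was detected as fluorescence 2 hours after LiveBLAzer B/G FRET substrate addition.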

[2] = target: Estrogen receptor beta (Homo sapiens) (UniProt Q92731); assay: qHTS assay to identify small molecule antagonists of the estrogen receptor beta (ER-beta) signaling pathway (AID 1259378; active means well fitted inhibition curve with a large enough effect in the signal ratio in the repeat runs, not every such curve was filed as active; the % refers to the signal ratio; further: potency means the concentration at half of the fitted maximal effect); settings: ER-beta-UAS-bla HEK293T, beta-lactamase FRET ratio, 16 h; series mostly up to 92.4 µM
Method in brief: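 Antagonist mode: compounds added to beta-lactamase reporter HEK293T ER-beta-UAS cells stimulated with E2 (1nM final), 16 hr at 37C. LiveBLAzer B/G FRET substrate, 2 hours room temperature, fluorescence read-out.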

[3] = qHTS assay to identify small molecule agonists of the androgen receptor (AR) signaling pathway in the presence of an antagonist - cell viability counter screen (AID 1259379); settings: MDA-kb2 viability, CellTiter-Fluor, 16 h; series mostly up to 92.4 µM; further: nearly all actives have a fitted effect of over 25% in size; further: potency means the concentration at half of the fitted maximal effect
Method in brief: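 Nilutamide-containing (3.0uM final) MDA-kb2 cultures, 3,000 cells/well, were treated with compounds across 15 concentrations. After 16 hr at 37C with no CO2, cell viability was determined by CellTiter-Fluor fluorescence in the luciferase assay wells.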

[4] = qHTS assay to identify small molecule antagonists of the estrogen receptor beta (ER-beta) signaling pathway - cell viability counter screen (AID 1259382); settings: ER-beta-UAS-bla HEK293T viability, CellTiter-Glo luminescence, 16 h; series mostly up to 92.4 µM;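 further: HEK293T cells carrying ER-beta-UAS-bla reporter stimulated with estradiol; nearly all actives have a fitted effect of over 55% in size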
Method in brief: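 Viability is scored by CellTiter-Glo luminescence (30 min, room temperature) in ER-beta-UAS-bla HEK293T wells already read for reporter fluorescence. Compound exposure lasts 16 hr at 37C alongside 1nM 17-beta-estradiol in charcoal-stripped serum medium.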

[5] = qHTS assay to identify small molecule agonists or antagonists of the thyroid stimulating hormone receptor (TSHR) signaling pathway - wild type cell line counter screen (AID 1259384; calls by dose curve); settings: HEK293 wild type, cAMP HTRF counter-screen; series mostly up to 92.4 µM
Method in brief: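 Counter screen in untransfected Hek293: compounds (15-point titration, triplicate) plus phosphodiesterase inhibitor Ro20-1724 added after 18 h plating; 30 min RT. Intracellular cAMP via competitive d2/cryptate immunoassay, 1 h incubation.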

[6] = target: Thyrotropin receptor (Homo sapiens) (UniProt P16473); assay: qHTS assay to identify small molecule antagonists of the thyroid stimulating hormone receptor (TSHR) signaling pathway (AID 1259385; calls by dose curve; further: nearly all actives have a fitted effect of over 20% in size); settings: TSHR-HEK293 cAMP HTRF, TSH-stimulated antagonist mode; series mostly up to 92.4 µM
Chain of Thyrotropin receptor (Homo sapiens) (P16473 whole entry, looked up): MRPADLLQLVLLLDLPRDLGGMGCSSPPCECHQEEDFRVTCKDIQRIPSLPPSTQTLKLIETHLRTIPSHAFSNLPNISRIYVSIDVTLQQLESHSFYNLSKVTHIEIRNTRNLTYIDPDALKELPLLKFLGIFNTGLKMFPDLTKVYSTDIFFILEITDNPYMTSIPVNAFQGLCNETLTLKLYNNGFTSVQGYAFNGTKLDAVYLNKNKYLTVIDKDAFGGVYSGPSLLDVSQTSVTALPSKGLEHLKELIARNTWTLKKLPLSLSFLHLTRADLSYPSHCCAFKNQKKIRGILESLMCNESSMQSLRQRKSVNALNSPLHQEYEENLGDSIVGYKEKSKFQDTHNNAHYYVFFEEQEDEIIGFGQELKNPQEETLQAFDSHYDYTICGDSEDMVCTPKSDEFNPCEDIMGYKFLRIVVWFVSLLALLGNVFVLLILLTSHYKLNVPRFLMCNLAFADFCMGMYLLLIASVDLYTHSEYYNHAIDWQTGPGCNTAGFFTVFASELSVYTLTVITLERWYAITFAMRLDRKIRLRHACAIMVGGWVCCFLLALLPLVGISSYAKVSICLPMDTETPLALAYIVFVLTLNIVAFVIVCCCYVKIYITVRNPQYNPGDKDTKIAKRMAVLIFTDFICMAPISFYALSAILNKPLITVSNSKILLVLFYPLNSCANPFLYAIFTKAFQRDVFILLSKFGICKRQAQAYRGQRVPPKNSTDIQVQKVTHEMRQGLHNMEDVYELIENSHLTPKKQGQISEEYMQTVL
Method in brief: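 Antagonist mode: compound-treated TSHR-expressing HEK293 cells were stimulated with 1.5 ng/mL TSH (final) in presence of Ro20-1724 for 30 min at RT. HTRF cAMP detection after 1 h; each compound tested at 15 concentrations, triplicate.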

[7] = qHTS assay to identify small molecule agonists of the estrogen receptor alpha (ER-alpha) signaling pathway in the presence of an antagonist - cell viability counter screen (AID 1259386); settings: VM7Luc4E2 viability, CellTiter-Fluor fluorescence, 22 h; series mostly up to 92.4 µM;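 further: cells exposed to compounds for 22 h at 37 °C before the viability read; nearly all actives have a fitted effect of over 30% in size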
Method in brief: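 In this counter screen, compound effects on VM7Luc4E2 viability were tested in the presence of the antagonist ICI-182,780 at 10.0nM final. Compounds were dosed at 15 concentrations, exposure lasted 22hr, and the CellTiter-Fluor signal was read.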

[8] = target: Estrogen receptor (Homo sapiens) (UniProt P03372); assay: qHTS assay to identify small molecule agonists of the estrogen receptor alpha (ER-alpha) signaling pathway in the presence of an antagonist (AID 1259383; calls by dose curve; further: top concentration of the series differs between compounds; nearly all actives have a fitted effect of over 15% in size); settings: VM7Luc4E2 cells, ERE-luciferase, +ICI-182,780, 22 h; series mostly up to 92.4 µM
Chain of Estrogen receptor (Homo sapiens) (P03372 whole entry, looked up): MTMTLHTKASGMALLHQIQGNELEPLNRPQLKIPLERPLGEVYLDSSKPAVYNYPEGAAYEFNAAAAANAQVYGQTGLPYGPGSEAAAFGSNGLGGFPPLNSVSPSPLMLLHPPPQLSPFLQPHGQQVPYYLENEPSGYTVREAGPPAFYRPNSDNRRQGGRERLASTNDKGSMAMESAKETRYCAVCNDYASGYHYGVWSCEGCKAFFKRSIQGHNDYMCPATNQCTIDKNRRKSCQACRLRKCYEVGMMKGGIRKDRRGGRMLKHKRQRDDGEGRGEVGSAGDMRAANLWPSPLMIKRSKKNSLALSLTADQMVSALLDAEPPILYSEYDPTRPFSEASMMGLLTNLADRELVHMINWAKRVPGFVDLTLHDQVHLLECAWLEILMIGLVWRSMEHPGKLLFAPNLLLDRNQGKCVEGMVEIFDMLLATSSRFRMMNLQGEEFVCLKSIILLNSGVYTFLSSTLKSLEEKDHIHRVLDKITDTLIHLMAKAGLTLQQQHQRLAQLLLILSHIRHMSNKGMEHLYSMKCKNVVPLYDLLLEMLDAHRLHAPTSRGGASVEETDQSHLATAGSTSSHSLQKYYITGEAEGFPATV
Method in brief: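 Readout was ERE-driven luciferase luminescence in VM7Luc4E2 cells, which express full-length ER-alpha endogenously. Compounds were tested at 15 concentrations for 22hr alongside 10.0nM ICI-182,780 (final concentration).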

[9] = target: Androgen receptor (Homo sapiens) (UniProt P10275); assay: qHTS assay to identify small molecule agonists of the androgen receptor (AR) signaling pathway in the presence of an antagonist (AID 1259381; calls by dose curve; further: nearly all actives have a fitted effect of over 15% in size); settings: MDA-kb2 MMTV-luciferase, AR agonist + nilutamide, 16 h; series mostly up to 92.4 µM
Chain of Androgen receptor (Homo sapiens) (P10275 whole entry, looked up): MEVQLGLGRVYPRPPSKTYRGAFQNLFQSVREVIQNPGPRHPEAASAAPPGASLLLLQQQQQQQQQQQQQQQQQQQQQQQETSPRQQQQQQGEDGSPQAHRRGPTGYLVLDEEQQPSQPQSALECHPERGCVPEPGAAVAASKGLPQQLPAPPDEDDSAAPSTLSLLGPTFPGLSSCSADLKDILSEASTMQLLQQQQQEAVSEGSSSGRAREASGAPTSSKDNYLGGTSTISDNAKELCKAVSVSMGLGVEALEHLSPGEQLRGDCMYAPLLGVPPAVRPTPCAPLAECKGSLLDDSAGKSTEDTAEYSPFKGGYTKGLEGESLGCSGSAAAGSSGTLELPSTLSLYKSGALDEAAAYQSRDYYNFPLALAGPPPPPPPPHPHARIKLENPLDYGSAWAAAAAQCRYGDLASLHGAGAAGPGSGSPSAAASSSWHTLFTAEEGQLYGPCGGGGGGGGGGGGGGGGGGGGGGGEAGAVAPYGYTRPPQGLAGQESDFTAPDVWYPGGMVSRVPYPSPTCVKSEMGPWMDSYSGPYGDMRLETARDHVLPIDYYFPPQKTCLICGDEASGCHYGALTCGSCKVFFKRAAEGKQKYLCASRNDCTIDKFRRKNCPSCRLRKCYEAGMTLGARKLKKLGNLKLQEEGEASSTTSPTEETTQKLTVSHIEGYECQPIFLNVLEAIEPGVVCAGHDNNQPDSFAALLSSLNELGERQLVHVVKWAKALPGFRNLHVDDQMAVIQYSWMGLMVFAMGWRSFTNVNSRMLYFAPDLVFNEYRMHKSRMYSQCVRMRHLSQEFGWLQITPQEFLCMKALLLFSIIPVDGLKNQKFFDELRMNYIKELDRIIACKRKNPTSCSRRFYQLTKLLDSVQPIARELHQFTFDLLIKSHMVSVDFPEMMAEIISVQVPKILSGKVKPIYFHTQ
Method in brief: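 Reporter-gene luminescence from MDA-kb2 cells exposed 16hr at 37C (0% CO2) to 15-point compound titrations with 3.0uM final nilutamide as AR antagonist.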

[10] = qHTS assay to identify small molecule agonists of the estrogen receptor beta (ER-beta) signaling pathway - cell viability counter screen (AID 1259380); settings: ER-beta-bla HEK293T viability, CellTiter-Glo luminescence, 16 h; series mostly up to 92.4 µM; further: nearly all actives have a fitted effect of over 30% in size
Method in brief: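 Steps: plate ER-beta-UAS-bla HEK293T cells, rest 6 hr; add compounds in DMSO; incubate 16 hr at 37C, 5% CO2; add FRET substrate 2 hr; add CellTiter-Glo, wait 30 min at room temperature; read luminescence.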

| SMILES | Potency [1] | Potency [2] | Potency [3] | Potency [4] | Potency [5] | Potency [6] | Potency [7] | Potency [8] | Potency [9] | Potency [10] |
| --- | --- | --- | --- | --- | --- | --- | --- | --- | --- | --- |
| COc1cc(S(=O)(=O)Nc2ccccc2)c(OC)cc1N | inactive | inactive | inactive | inactive | inactive | inactive | inactive | – | – | – |
| CCOC(=O)c1c(N)sc2c1CCN(Cc1ccccc1)C2 | inactive | inactive | inactive | inactive | inactive | inactive | – | – | – | – |
| CC1=C2[C@@H]([C@H](C)CC[C@H]2/C=C(\C)C(=O)O)[C@H](O)C1 | inactive | inactive | inactive | inactive | inactive | inactive | inactive | inactive | – | – |
| CC(=O)c1ccc[nH]1 | inactive | inactive | inactive | inactive | inactive | inactive | – | inactive | inactive | – |
| O=C1NC(=O)c2cccc3cccc1c23 | inactive | inactive | inactive | inactive | inactive | inactive | inactive | inactive | – | – |
| CCc1ccc(C)cc1 | inactive | inactive | inactive | inactive | – | – | – | – | inactive | – |
| C=CCOC(=O)COCCC(C)C | inactive | inactive | inactive | inactive | inactive | inactive | inactive | inactive | – | – |
| O=C(C(=O)c1ccco1)c1ccco1 | inactive | inactive | inactive | inactive | – | inactive | inactive | inactive | – | – |
| CCCCCCC(O)CCOC(C)=O (centres undefined) | inactive | inactive | inactive | inactive | inactive | inactive | inactive | inactive | – | – |
| C/C(C=O)=C\c1ccccc1 | inactive | inactive | inactive | inactive | inactive | inactive | inactive | inactive | – | – |
| COc1ccc(-c2cc(=S)ss2)cc1 | inactive | 13.3 µM (active) | – | inactive | inactive | – | – | – | – | inactive |
| Cc1ccc2nc(N)[nH]c(=O)c2c1Sc1ccncc1 | inactive | – | inactive | inactive | – | – | inactive | – | – | – |
| OCC(CO)n1cnc(-c2ccc(F)cc2)c1-c1ccnc(Oc2ccccc2)n1 | inactive | inactive | inactive | inactive | – | – | inactive | – | – | – |
| CCN(CC)C(=O)/C(C#N)=C/c1cc(O)c(O)c([N+](=O)[O-])c1 | inactive | – | 23.7 µM (active) | inactive | inactive | inactive | – | inactive | inactive | inactive |
| CCCCCCCCCCCC(=O)OCC(O)CO (centres undefined) | inactive | – | inactive | – | – | – | inactive | inactive | – | – |
